Rows were chosen to be rich in hits. Some 19% of all compounds tested hit in one or more screens of this group.
DT40 TDP1 no CPT – qHTS for Inhibitors of human tyrosyl-DNA phosphodiesterase 1 (TDP1): qHTS in cells in absence of CPT; DT40 Tdp1-/- hTDP1 cells, no CPT, ATP luminescence, 48 h; Potency, µM (titrated, usually from 46.2 µM), hits mostly inhibitors; actives 15% (n = 420,000); AID 686978, 2013; further: nearly all actives have a fitted effect of over 55% in size
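Stably hTDP1-transfected Tdp1-null chicken DT40 cells were treated with library compounds minus camptothecin and grown for at least 48 hr at 37 °C, after which cellular ATP was quantified by luminescence.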
HT1080 IDH1KD tx – toxicity to HT-1080 IDH1 knockdown cells (counter line); HT-1080 IDH1 knockdown viability, ATP luminescence, 48 h; Potency, µM (series often up to 46.1 µM), actives largely listed as cytotoxic; actives 2% (n = 360,000); AID 686971
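% activity derives from luminescence (CellTiter-Glo), normalised to DMSO and no-cell wells. HT-1080-IDH1KD cells, 750/well, had 48 h compound exposure at 37 °C.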
HT1080NT lethal – kills 2HG-producing HT-1080-NT fibrosarcoma cells; HT-1080-NT fibrosarcoma viability, CellTiter-Glo ATP luminescence, 48 h; Potency, µM (doses to about 46.1 µM), actives largely listed as cytotoxic; actives 1.6% (n = 360,000); AID 686970;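 further: NT is the 2HG producing partner of a matched IDH1 knockdown line; nearly all actives have a fitted effect of over 55% in size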
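HT-1080-NT fibrosarcoma cells (2HG-overproducing), 750 cells/well in RPMI with 5% FBS, dosed after 2 h and incubated 48 h at 37C. CellTiter-Glo luminescence normalized to DMSO and no-cell wells; concentration-response curves fitted and classed.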
IL1B secr inh – blocks inflammasome-driven IL-1 beta release; THP-1 LPS/ATP IL-1B secretion, AlphaLISA, 16 h; stronger effect = lower value; activity change, % at 57.5 µM; actives 4.7% (n = 360,000); in the data active means activity change below about -50%; inconclusive means mostly about -30% to -49%
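THP-1 cells pretreated 1 hr with compounds (up to 57.5 uM final), then stimulated with LPS (250 ng/mL final) plus ATP (1.25 mM final); secreted IL-1B measured by AlphaLISA after 16 hr, decreased signal indicating inhibition.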
ELG1 DNA repair – ELG1-dependent DNA repair inhibition. Potency, µM (titrated, usually from 46.1 µM), most hits filed as inhibitors. actives 2.3% (n = 330,000). HEK293T ELG1-luciferase reporter, luminescence, 16 h; DNA damage induced by 5-fluorouridine. AID 504467; further: nearly all actives have a fitted effect of over 55% in size
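Overnight (16 hr) co-exposure of 2,000 cells/well to 5-fluorouridine and compound at 37 °C preceded detection. Luciferase was quantified via ONE-Glo luminescence; loss of signal denotes inhibition.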
DT40 TDP1 CPT – DT40-hTDP1 cell growth loss with CPT; chicken DT40 Tdp1-/-;hTDP1 cells + 20 nM CPT, ATP luminescence, 48 h; Potency, µM (highest dose often 46.2 µM), actives largely listed as inhibitors; actives 12% (n = 420,000); AID 686979; further: nearly all actives have a fitted effect of over 55% in size
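Chicken DT40 Tdp1-/- cells stably complemented with human TDP1 were seeded at 400 cells/well in medium containing 20 nM camptothecin, exposed to pin-transferred compounds, and grown at 37 °C for at least 48 hr. Viability was read as ATP luminescence.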
Of the large screens only hits and unclear results are named; the others gave an inactive call. Unless noted, the call rests on the fitted dose curve; in most records, active means well fitted curve in the direction sought with a large enough effect; inconclusive means small, poorly fitted or top-dose-only effect, or another doubt; inactive means no such curve, though single readings can be large; an effect the other way counts as inactive or inconclusive.

COc1cc(C(=O)NC2(C(F)(F)F)C(=O)NC(C)=C2C#N)cc(OC)c1OC (stereo unspecified)	none (no result: HT1080 IDH1KD tx, HT1080NT lethal, IL1B secr inh, ELG1 DNA repair)
O=C(NCC1CCCO1)c1c[nH]c2ccc(S(=O)(=O)Nc3ccc(F)cc3F)cc2c1=O (stereo unspecified)	none (no result: HT1080 IDH1KD tx, HT1080NT lethal, IL1B secr inh, ELG1 DNA repair)
CCOc1ccc(NC(=O)c2c(Nc3ccccc3C)sc(C(=O)c3ccccc3)c2N)cc1	DT40 TDP1 no CPT 11.6µM, DT40 TDP1 CPT inconclusive (no result: HT1080 IDH1KD tx, HT1080NT lethal, IL1B secr inh, ELG1 DNA repair)
CC(NC(=O)C1CCN(Cc2ccc(Oc3ccccc3)cc2)CC1)c1cccc2ccccc12 (stereo unspecified)	DT40 TDP1 no CPT 15µM, HT1080 IDH1KD tx 10µM, HT1080NT lethal inconclusive, DT40 TDP1 CPT 23µM (no result: ELG1 DNA repair)
CC(C)n1nc(C(=O)Nc2cccc(S(=O)(=O)N3CCOCC3)c2)c2ccccc2c1=O	DT40 TDP1 no CPT inconclusive, ELG1 DNA repair inconclusive, DT40 TDP1 CPT 20.6µM
Nc1nnnn1/N=C/c1cc(Cl)ccc1O	none
COc1ccc(NC(=O)C2=C(C)Nc3ncnn3C2c2ccc[nH]2)cc1 (stereo unspecified)	none (no result: HT1080 IDH1KD tx, HT1080NT lethal, IL1B secr inh, ELG1 DNA repair)
COc1ccccc1NC(=O)CN(Cc1ccco1)C(=O)c1cncc(Br)c1	none
COc1ccc(CN2CCCC(CO)(Cc3ccc(F)cc3)C2)cc1C (stereo unspecified)	DT40 TDP1 no CPT inconclusive, IL1B secr inh -61, DT40 TDP1 CPT inconclusive
Oc1ccccc1CNCC12CC3CC(CC(C3)C1)C2	DT40 TDP1 no CPT inconclusive, HT1080NT lethal inconclusive, IL1B secr inh -86.6, DT40 TDP1 CPT inconclusive
Cc1cc(O)c(C(=O)/C=C/c2ccc(Cl)cc2)c(=O)o1	DT40 TDP1 no CPT inconclusive, IL1B secr inh inconclusive, ELG1 DNA repair inconclusive, DT40 TDP1 CPT inconclusive
COc1ccc(-c2cc(-c3cccs3)c(C#N)c(SCC(=O)NCc3ccco3)n2)cc1	DT40 TDP1 no CPT 2.31µM, HT1080 IDH1KD tx 2.31µM, HT1080NT lethal 2.91µM, ELG1 DNA repair inconclusive, DT40 TDP1 CPT 1.84µM
O=C(NCC(c1ccccc1)c1ccccc1)c1nn(-c2ccccc2F)nc1CO	DT40 TDP1 no CPT inconclusive (no result: HT1080 IDH1KD tx, HT1080NT lethal, IL1B secr inh, ELG1 DNA repair)
O=C(COc1ccccc1Cl)N1CCN(c2ccc([N+](=O)[O-])c(N3CCOCC3)c2)CC1	DT40 TDP1 no CPT 16µM, ELG1 DNA repair inconclusive, DT40 TDP1 CPT inconclusive
COc1ccc(S(=O)(=O)Nc2ccc3c(c2)C(=O)N([C@H](C)CO)C[C@H](C)[C@@H](CN(C)C(=O)NC(C)C)O3)cc1	none
COc1cc(CNC(=O)c2cc(-c3cc(OC)ccc3Cl)n[nH]2)cc(OC)c1	DT40 TDP1 CPT inconclusive (no result: ELG1 DNA repair)
CCOc1ccc2[nH]c(C(=O)N/N=C/c3cc(OC)c(OC)c(OC)c3)cc2c1	DT40 TDP1 no CPT 16µM, IL1B secr inh -79, ELG1 DNA repair inconclusive, DT40 TDP1 CPT inconclusive
Cc1ccc(C)c(NC(=O)NCc2ccccn2)c1	none
CC=Cc1cc(OC)c2c(c1)C(C)C(c1ccc(O)c(OC)c1)O2 (stereo unspecified)	DT40 TDP1 no CPT inconclusive, IL1B secr inh -64.7, DT40 TDP1 CPT inconclusive (no result: ELG1 DNA repair)
CN(C)c1ccc(C2CC(c3c(O)n(C4CCCCC4)c(=O)[nH]c3=O)=Nc3ccccc3S2)cc1 (stereo unspecified)	none (no result: HT1080 IDH1KD tx, HT1080NT lethal, IL1B secr inh, ELG1 DNA repair)
COc1cc(=O)n2c(c1C(=O)NC(C)c1ccco1)CCN(Cc1cc(C)ccc1C)CC2 (stereo unspecified)	none (no result: HT1080 IDH1KD tx, HT1080NT lethal, IL1B secr inh, ELG1 DNA repair)
CCC(Sc1ncccc1Nc1ccccn1)C(=O)O (stereo unspecified)	none (no result: ELG1 DNA repair)
CCc1ccc(N2CC(C(=O)Nc3ccccc3F)CC2=O)cc1 (stereo unspecified)	none
Cc1cc(F)ccc1-c1cc(C(=O)NCc2cc(C(F)(F)F)cc(C(F)(F)F)c2)[nH]n1	HT1080NT lethal inconclusive (no result: ELG1 DNA repair)

Bioassay records as filed in PubChem.
